Results published in PubChem BioAssay (NCATS).
Records with an inconclusive call do not appear. A number with no mark means an inactive call. Activity calls are given as the source filed them. Calls follow the shape of the full dose curve; tested in HEK293 reporter line.

test: qHTS for Inhibitors of the Functional Ribonucleoprotein Complex (vRNP) of Lassa (LASV) Arenavirus: LASV Primary Screen - GLuc reporter signal (AID 1347082); settings: LASV minigenome vRNP, Gaussia luciferase reporter; series mostly up to 57.5 µM; activity change, negative = inhibition: at the top concentration; also: nearly all actives have a fitted effect of over 60% in size
% is scaled to controls: 0 for no effect and ±100 for the full control effect; potency is read from the fitted curve at half-maximal effect.

Compound	activity change, negative = inhibition	Potency
O=C(N[C@@H](COc1ccc2[nH]c(=O)[nH]c2c1)c1ccccc1)c1cccn(Cc2ccc(F)c(F)c2)c1=O	-8.19%	–
C[C@]12CC[C@H]3[C@@H](CCC4=CC(=O)CC[C@@]43C)[C@H]1CC[C@H]2OC(=O)CCC1CCCC1	-23.1%	–
Clc1ccccc1C(c1ccccc1)(c1ccccc1)n1cccn1	-1.99%	–
CC(C)[C@]12O[C@@H]1[C@@H]1O[C@]13[C@]1(O[C@H]1C[C@@H]1C4=C(CC[C@@]13C)C(=O)OC4)[C@H]2O	-59.9%	–
O=C(O)CC[N+](=O)[O-]	–	inactive
COc1ccc(CC2NCCc3cc(OC)c(OC)cc32)cc1OC (stereo unspecified)	-22.7%	–
C[C@@H]1CC[C@@]2(OC1)O[C@H]1C[C@H]3[C@@H]4CC=C5C[C@@H](O[C@@H]6O[C@H](CO)[C@@H](O[C@@H]7O[C@@H](C)[C@H](O)[C@@H](O)[C@@H]7O)[C@H](O)[C@@H]6O[C@@H]6O[C@@H](C)[C@H](O)[C@@H](O)[C@@H]6O)CC[C@]5(C)[C@@H]4CC[C@]3(C)[C@@H]1[C@H]2C	-12.1%	–
CC(N[C@H]1C[C@H]1c1ccccc1)c1ccc2c(c1)OCCO2 (stereo partly specified)	-27.8%	–
CC(=O)O[C@@]12CO[C@H]1C[C@H](O)[C@@]1(C)C(=O)[C@H](O)C3=C(C)[C@@H](O)C[C@@](O)([C@@H](OC(=O)c4ccccc4)[C@@H]21)C3(C)C	-1.21%	–
O=[N+]([O-])c1c(Cl)c(Cl)cc(Cl)c1Cl	-11.8% [at 115 µM]	–
COc1ccc(N(C(=O)Oc2c(C)cccc2C)c2ccnc(Nc3ccc(N4CCN(C)CC4)cc3)n2)c(OC)c1	-44.8%	–
O=C(Nc1ccncc1)C(=O)c1cn(Cc2ccc(Cl)cc2)c2ccccc12	-11.7%	–
CC[N+]1(CCOC(=O)C(O)(c2ccccc2)c2ccccc2)CCCCC1	-13.4%	–
CC(=Cc1csc(C)n1)[C@@H]1C[C@H]2O[C@]2(C)CCC[C@H](C)[C@@H](O)[C@@H](C)C(=O)C(C)(C)[C@@H](O)CC(=O)O1	-30.2%	–
COc1ccc2c(c1)[C@]13CCCCC1C(C2)N(C)CC3 (stereo partly specified)	-18%	–
CCCCCCCCCC(CC)c1ccc(S(=O)(=O)O)cc1 (stereo unspecified)	8.75% [at 115 µM]	–
c1cc2ccc3cccc4ccc(c1)c2c34	13.7% [at 115 µM]	–
C[C@@]12OC(=O)[C@]1([C@@H](O)[C@@H]1C=CCCC1)NC(=O)[C@H]2CCCl	–	34.3 µM (active)
N#C[C@H](O[C@@H]1O[C@H](CO[C@@H]2O[C@H](CO)[C@H](O)[C@H](O)[C@H]2O)[C@H](O)[C@H](O)[C@H]1O)c1ccccc1	–	17.2 µM (active)
CC(C)[C@H]1C(=O)N[C@H](CO)Cc2c[nH]c3cccc(c23)N1C	46.8%	–
O=[N+]([O-])c1cc([N+](=O)[O-])c2ccccc2c1	-10.3% [at 115 µM]	–
Oc1ccc2c3c1O[C@H]1[C@@H](O)C=C[C@H]4[C@@H](C2)NCC[C@@]341	-21.7% [at 115 µM]	–
COc1cc([C@@H]2c3cc4c(cc3[C@@H](O)C3COC(=O)C32)OCO4)cc(OC)c1O (stereo partly specified)	6.04%	–
O=S(=O)(CC1CS1)c1ccc(Oc2ccccc2)cc1 (stereo unspecified)	7.54%	–
CN(C)NC(=O)CCC(=O)O	1.67%	–
CS(=O)(=O)c1ccc(C(=O)C2C(=O)CCCC2=O)c([N+](=O)[O-])c1	-21.1% [at 115 µM]	–

test: qHTS for Inhibitors of the Functional Ribonucleoprotein Complex (vRNP) of Lassa (LASV) Arenavirus: Viability assay - alamar blue signal for LASV Primary Screen (AID 1347083); settings: cell viability, alamar blue fluorescence (LASV minigenome counter-screen); series mostly up to 57.5 µM; activity change, negative = reduced viability: at the top concentration; also: nearly all actives have a fitted effect of over 80% in size

Compound	activity change, negative = reduced viability	Potency
COc1nn(CSP(=S)(OC)OC)c(=O)s1	-14.9% [at 115 µM]	–
O=C(N[C@@H](COc1ccc2[nH]c(=O)[nH]c2c1)c1ccccc1)c1cccn(Cc2ccc(F)c(F)c2)c1=O	-1.86%	–
O=C(Oc1ccc([N+](=O)[O-])cc1)N1CCN(Cc2cccc(Oc3ccccc3)c2)CC1	–	24.3 µM (active)
CC(C)(O)C=CC(=O)[C@](C)(O)[C@H]1[C@H](O)C[C@]2(C)[C@@H]3CC=C4[C@@H](C=C(O)C(=O)C4(C)C)[C@]3(C)C(=O)C[C@@]12C	–	3.06 µM (active)
Clc1ccccc1C(c1ccccc1)(c1ccccc1)n1cccn1	4.82%	–
CC(C)[C@]12O[C@@H]1[C@@H]1O[C@]13[C@]1(O[C@H]1C[C@@H]1C4=C(CC[C@@]13C)C(=O)OC4)[C@H]2O	-122%	–
c1cc2c(cc1[C@H]1OC[C@H]3[C@H]1CO[C@H]3c1ccc3c(c1)OCO3)OCO2	15.1%	–
CC=C(C)C(=O)O[C@H]1C(C)=C2[C@@H]3OC(=O)[C@@](C)(O)[C@@]3(O)[C@@H](OC(=O)CCC)C[C@](C)(OC(C)=O)[C@@H]2[C@@H]1OC(=O)CCCCCCC	–	0.769 µM (active)
O=C(O)CC[N+](=O)[O-]	–	inactive
COc1ccc(CC2NCCc3cc(OC)c(OC)cc32)cc1OC (stereo unspecified)	-9.44%	–
CC(=O)O[C@@]12CO[C@H]1C[C@H](O)[C@@]1(C)C(=O)[C@H](O)C3=C(C)[C@@H](O)C[C@@](O)([C@@H](OC(=O)c4ccccc4)[C@@H]21)C3(C)C	–	13.7 µM (active)
O=[N+]([O-])c1c(Cl)c(Cl)cc(Cl)c1Cl	13.1% [at 115 µM]	–
CC[N+]1(CCOC(=O)C(O)(c2ccccc2)c2ccccc2)CCCCC1	-0.035%	–
CC(=Cc1csc(C)n1)[C@@H]1C[C@H]2O[C@]2(C)CCC[C@H](C)[C@@H](O)[C@@H](C)C(=O)C(C)(C)[C@@H](O)CC(=O)O1	-95.2%	–
CCOC(=O)Nc1ccc(NCc2ccc(F)cc2)cc1N	–	5.44 µM (active)
CCCCCCCCCC(CC)c1ccc(S(=O)(=O)O)cc1 (stereo unspecified)	29.8% [at 115 µM]	–
c1cc2ccc3cccc4ccc(c1)c2c34	15.8% [at 115 µM]	–
CO/C=C(/C(=O)OC)c1ccccc1Oc1cc(Oc2ccccc2C#N)ncn1	–	22.4 µM (active)
N#C[C@H](O[C@@H]1O[C@H](CO[C@@H]2O[C@H](CO)[C@H](O)[C@H](O)[C@H]2O)[C@H](O)[C@H](O)[C@H]1O)c1ccccc1	–	19.3 µM (active)
CC[C@@H]1[C@@H](C)O[C@@](O)([C@@H](C)[C@H](O)[C@H](C)[C@H]2OC(=O)C=CC=C[C@@H](C)[C@@H]([C@@H](C)[C@@H](O)[C@H](C)[C@@]3(O)C[C@H](O[C@H]4C[C@H](O)[C@H](O)[C@H](C)O4)[C@H](CC)[C@@H](C)O3)OC(=O)C=CC=C[C@@H]2C)C[C@H]1O[C@H]1C[C@H](O)[C@H](O)[C@H](C)O1	–	43.2 µM (active)
O=[N+]([O-])c1cc([N+](=O)[O-])c2ccccc2c1	14% [at 115 µM]	–
Oc1ccc2c3c1O[C@H]1[C@@H](O)C=C[C@H]4[C@@H](C2)NCC[C@@]341	-10.2% [at 115 µM]	–
N=c1c2c(-c3ccccc3)c(-c3ccccc3)n(Cc3ccccc3)c2ncn1C1CCC(O)CC1 (stereo unspecified)	–	1.09 µM (active)
CCOC(=O)c1c(C(C#N)=CN)c2ccc(Cl)c(Cl)c2n1C	–	10.9 µM (active)
COc1cc([C@@H]2c3cc4c(cc3[C@@H](O)C3COC(=O)C32)OCO4)cc(OC)c1O (stereo partly specified)	–	0.0863 µM (active)
O=S(=O)(CC1CS1)c1ccc(Oc2ccccc2)cc1 (stereo unspecified)	-7.18%	–
CC1=C(O)C(=O)C=C2C1=CC=C1[C@@]2(C)CC[C@@]2(C)[C@@H]3C[C@](C)(C(=O)O)CC[C@]3(C)CC[C@]12C	–	19.3 µM (active)
CN(C)NC(=O)CCC(=O)O	-34.4%	–
O=S(=O)(F)Cc1ccccc1	–	1.53 µM (active)
CS(=O)(=O)c1ccc(C(=O)C2C(=O)CCCC2=O)c([N+](=O)[O-])c1	-6.56% [at 115 µM]	–
